# Screening results (PubChem)
# A selection: hits, their analogues and other compounds. The true share with any hit is near 18%.
# TDP1 cell noCPT – qHTS for Inhibitors of human tyrosyl-DNA phosphodiesterase 1 (TDP1): qHTS in cells in absence of CPT | DT40 Tdp1-/- hTDP1 cells, no CPT, ATP luminescence, 48 h | Potency, µM (series often up to 46.2 µM), actives largely listed as inhibitors | hit rate 15% among 420,000; note: nearly all actives have a fitted effect of over 55% in size
#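 Readout: luminescence from CellTiter-Glo after 30 min in the dark at RT. Cells: DT40 Tdp1-/- with stable hTDP1, 400/well. Exposure: compounds alone, ≥48 hr, 37 °C.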
# DT40 TDP1 CPT – qHTS for Inhibitors of human tyrosyl-DNA phosphodiesterase 1 (TDP1): qHTS in cells in presence of CPT. chicken DT40 Tdp1-/-;hTDP1 cells + 20 nM CPT, ATP luminescence, 48 h. Potency, µM (top dose mostly 46.2 µM), actives largely listed as inhibitors. hit rate 12% among 420,000. AID 686979, 2013; note: nearly all actives have a fitted effect of over 55% in size
#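 Chicken DT40 Tdp1-/- cells complemented with human TDP1, 400 cells/well, exposed to compounds plus 20 nM camptothecin for at least 48 h at 37 C; viability read as ATP content by CellTiter-Glo luminescence.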
# GCN5L2 inh – qHTS Assay for Inhibitors of GCN5L2 | Histone acetyltransferase KAT2A (Homo sapiens), Q92830 | GCN5L2 HAT assay, ThioGlo1 CoA-SH fluorescence | Potency, µM (highest dose often 58.9 µM), hits mostly inhibitors | hit rate 0.21% among 390,000 | AID 504327, 2011
#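 ThioGlo1-coupled HAT assay: 20nM GCN5L2, 70uM acetyl-CoA, 75uM H3(1-25) peptide, pH 7.5. Fluorescence read at 340/540nm at start and after 20 min at room temperature.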
# VDR inh – Inhibitors of the vitamin D receptor (VDR): qHTS | VDR-SRC2-3 peptide fluorescence polarization, 2 h | Potency, µM, usual class: inhibitors | hit rate 0.93% among 400,000 | AID 504847, 2011 | Vitamin D3 receptor (Homo sapiens), P11473
#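 After 23 nl compound addition and a short centrifugation, plates sat for 2 hours at ambient temperature; polarization of fluorescence then indicated loss of VDR binding to peptide SRC2-3.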
# PLK1 PBD block – qHTS for Inhibitors of PLK1-PDB (polo-like kinase 1 - polo-box domain): Primary Screen | Plk1 PBD binding of FITC phosphopeptide, fluorescence polarization | Potency, µM, actives largely listed as inhibitors | hit rate 2.8% among 360,000; note: series mostly up to about 57 µM; nearly all actives have a fitted effect of over 65% in size
# TDP1 inh – qHTS Assay for Inhibitors of Tyrosyl-DNA Phosphodiesterase (TDP1). hit rate 0.28% among 350,000. recombinant TDP1, AlphaScreen DNA substrate cleavage. Tyrosyl-DNA phosphodiesterase 1 (Homo sapiens), Q9NUW8. Potency, µM (series often up to 130 µM), actives largely listed as inhibitors; note: nearly all actives have a fitted effect of over 40% in size
# Target sequence (Q9NUW8 whole entry, looked up): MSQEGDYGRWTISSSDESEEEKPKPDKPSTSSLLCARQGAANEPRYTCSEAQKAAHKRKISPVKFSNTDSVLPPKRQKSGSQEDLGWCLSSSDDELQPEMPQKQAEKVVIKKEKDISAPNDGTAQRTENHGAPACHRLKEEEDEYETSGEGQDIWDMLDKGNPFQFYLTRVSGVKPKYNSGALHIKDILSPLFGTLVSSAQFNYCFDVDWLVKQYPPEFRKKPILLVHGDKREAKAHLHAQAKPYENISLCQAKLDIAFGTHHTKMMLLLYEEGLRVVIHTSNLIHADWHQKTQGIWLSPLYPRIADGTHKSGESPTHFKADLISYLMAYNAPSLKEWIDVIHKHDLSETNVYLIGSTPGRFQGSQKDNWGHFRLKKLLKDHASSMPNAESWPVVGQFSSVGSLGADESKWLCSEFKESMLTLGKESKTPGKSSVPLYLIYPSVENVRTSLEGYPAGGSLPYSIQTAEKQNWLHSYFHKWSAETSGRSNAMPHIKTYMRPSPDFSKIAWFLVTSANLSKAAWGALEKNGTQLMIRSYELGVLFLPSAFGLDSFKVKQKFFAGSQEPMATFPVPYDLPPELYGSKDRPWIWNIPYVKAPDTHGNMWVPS
#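 Enzyme-compound mixtures sat 15 min at room temperature, followed by a 5 min reaction with 15 nM final substrate and 10 min with AlphaScreen beads. Recombinant human Tdp1 was used at 1 nM final.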
# Numbers stand for hits; - = inactive; ? = inconclusive; . = no result given; [ ] = dose if it differs, or a comment. Calls come from the whole dose curve; as a rule, active = well fitted curve in the direction sought with a large enough effect; inconclusive = small, poorly fitted or top-dose-only effect, or another doubt; inactive = no such curve, though single readings can be large; an effect the other way counts as inactive or inconclusive.
SMILES,TDP1 cell noCPT,DT40 TDP1 CPT,GCN5L2 inh,VDR inh,PLK1 PBD block,TDP1 inh
CSc1ccccc1NC(=O)C(=O)c1c[nH]c2ccccc12,?,-,-,-,-,-
Cc1cc(C)n(-c2n[nH]c(C)c2[N+](=O)[O-])n1,-,-,-,-,-,-
Cc1cc2cc(CCNC(=O)CCc3ccccc3)c(=O)[nH]c2cc1C,-,?,-,?,-,.
Cc1ccc(C)c(S(=O)(=O)N2CCN(C(=O)[C@@H](NC(=O)c3ccc(F)cc3)C(C)C)CC2)c1,21µM,?,-,-,-,-
N#Cc1c(NC(=O)c2cccnc2)sc2c1CCC2,?,23µM,-,-,-,-
CC(C)=C[C@H]1C[C@H](C)[C@H]2CC[C@H](C)c3c(O[C@@H]4OC[C@@H](O)[C@H](O)C4O)c(O)c(C)c1c32 (stereo partly specified),?,-,-,-,-,-
COc1ccc(CC(C)N2CCN(c3cccc(C(F)(F)F)c3)CC2)cc1OC (stereo unspecified),26µM,?,-,-,-,-
C[C@H](O)[C@@H]1C(=O)N2CCc3ccc(-c4cccc(F)c4)cc3[C@@H]2C[C@@H]1N(C)C(=O)C(C)(C)C,?,?,.,-,-,.
CCOC(=O)c1cc(NC(=O)c2ccc(C)cc2)c(=O)n2c1oc1ccccc12,-,-,-,-,.,-
Cc1ccc(N/C(N)=N/c2nc(CSc3nnc(N)s3)cc(=O)[nH]2)cc1,-,-,-,-,-,-
CCOC(=O)[C@]12CCCC=C1N(Cc1ccc(Cl)cc1Cl)C(=O)[C@H](CC(=O)NCCCCc1ccccc1)C2,?,?,.,.,-,.
O=C(N/N=C/c1c(-c2ccccc2)[nH]c2ccccc12)c1cccnc1,3.3µM,6.5µM,-,-,-,-
COc1ccccc1-c1nnc(C2CCN(S(=O)(=O)c3ccccc3)CC2)o1,15µM,?,-,-,.,-
O=C1/C(=C\c2cc([N+](=O)[O-])ccc2O)SC(=S)N1Cc1ccc(Cl)cc1,3.7µM,16µM,-,?,-,.
CC(Oc1ccccc1)C(=O)Nc1ccc(S(=O)(=O)N2CCN(C)CC2)cc1 (stereo unspecified),-,?,-,-,-,.
COc1cc(NC(=O)CN2Cc3ccccc3C2=O)cc(OC)c1OC,-,-,-,-,.,-
Cc1cccc(NC(=O)C(=O)NCC2CCCN2S(=O)(=O)c2cccs2)c1C (stereo unspecified),?,21µM,-,-,-,.
Cc1cc2nc(-c3cccc(Br)c3)c(CC3CCCCC3)n2c(C)c1Br,?,-,.,.,-,.
Cc1cc(NS(=O)(=O)c2ccc(NC(=O)COc3c(C)cc(Br)cc3C)cc2)no1,23.1µM,20.6µM,-,-,-,-
O=c1c(N2CCN(c3cccc(C(F)(F)F)c3)CC2)csc2ccccc12,26µM,21µM,-,-,.,-
O=C(CN1C(=O)c2cccnc2Oc2ccc(Cl)cc21)NCCCN1CCCCC1,-,-,-,-,.,-
CSc1ncccc1C(=O)Nc1cccc(S(=O)(=O)N2CCCCC2)c1,15µM,?,-,-,-,-
CCCNC(=O)c1ccc2c(=O)c(O)c(-c3ccc(C)cc3)[nH]c2c1,?,?,-,-,-,-
COc1ccc(C(C(=O)NC2CCCCC2)N(C(=O)CCl)c2ccc(C)cc2)cc1 (stereo unspecified),1.6µM,1.8µM,-,-,-,-
NCCCCCCCCCCNS(=O)(=O)c1cccc2c(Cl)cccc12,13µM,?,-,-,.,-
SMILES,TDP1 cell noCPT,DT40 TDP1 CPT,GCN5L2 inh,VDR inh,PLK1 PBD block,TDP1 inh
CCCn1c(SCc2nc3sc(C)c(C)c3c(=O)[nH]2)nc2ccccc2c1=O,15µM,?,-,-,-,-
CCOC(=O)c1c2c(n(Cc3ccccc3)c1C)C(=O)C(=O)c1ccccc1-2,1.16µM,0.581µM,.,50.1µM,-,.
Nc1ccc(S(=O)(=O)N2CCCN(S(=O)(=O)c3ccc4c(c3)OCCO4)CC2)cc1,.,.,.,.,.,-
O=C(N1CCc2ccc(S(=O)(=O)N3CCN(S(=O)(=O)c4ccc5c(c4)OCCO5)CC3)cc2C1)C(F)(F)F,.,.,.,.,.,-
CC(C)c1nc2cccnc2n1C1CCN(C(=O)Cn2cccn2)CC1,-,-[9.04 µM],.,.,.,.
Cc1cc(NC(=O)CCC(=O)N(CC2CCCO2)C(C(=O)NC2CCCC2)c2ccccc2C)no1 (stereo unspecified),?,?,.,-,-,.
CC(C)(C)OC(=O)C[C@@H]1C/C=C\C[C@@H](CC(=O)N(CCO)Cc2ccccc2)C(=O)N[C@H](Cc2c[nH]c3ccccc23)COC1=O,?,-,-,-,-,-
CC(=NNC(=S)N1CC2CCC(CC2)C1)c1ccccn1,0.018µM,0.0082µM,.,.,-,.
CCCN(CC(=O)Nc1ccccc1C)C(=O)c1ccc(C2SCCS2)cc1,?,?,-,-,-,.
Cc1ccc(C2C3=C(CCCC3=O)Nc3[nH]c(=S)[nH]c(=O)c32)cc1 (stereo unspecified),-,-,22µM,89µM,?,-
COc1cccc(C(=O)N(Cc2nc(-c3ccc(Cl)cc3)no2)C(C)C)c1OC,20.6µM,18.4µM,-,-,.,-
CCOC(=O)c1c(C)[nH]c(CCC(=O)Nc2c(C)cccc2CC)c1C,16µM,?,-,-,.,-
O=C(COc1ccc2ccc(=O)oc2c1)N1CCc2ccccc21,-,-,-,-,-,-
CCOC(=O)c1nc(Nc2ccc(Nc3ccccc3)cc2)c2ccccc2n1,7.31µM,13µM,-,-,-,-
c1ccc(Sc2ncccn2)nc1,-,-,-,-,26.7µM,-
COc1ccc(C(=O)OCC(=O)c2ccc(C3CCCCC3)cc2)cc1,20µM,?,-,-,-,-
NC(COCc1ccccc1)c1csc(Nc2nncc3ccccc23)n1 (stereo unspecified),20.6µM,?,.,.,-,.
CCOc1ccc(S(=O)(=O)N2CCN(C(=O)c3cc(-c4ccccc4)nn3-c3ccccc3)CC2)cc1,?,?,-,-,-,-
COc1ccc(C2CC(=O)N(Cc3ccc(F)cc3)c3ccccc3S2)cc1OC (stereo unspecified),.,.,-,-,.,-
O=C(OCC(=O)c1ccc[nH]1)c1ccc(F)c(S(=O)(=O)N2CCOCC2)c1,-,-,-,-,-,-
COc1cc(OC)cc(N(C(=O)c2snc(C(N)=O)c2N)C(C(=O)NCC2CCCO2)c2ccc(C)o2)c1 (stereo unspecified),.,.,-,.,.,-
CC1CCN(C(=O)Cn2cc(SCc3ccccc3)c3ccccc32)CC1,16µM,21µM,-,-,.,-
